# Screens: PubChem BioAssay, National Center for Advancing Translational Sciences (NCATS)
# HEK cytotox: Cytotoxic Profiling in HEK 293 Cell Line of Diverse Libraries Using Quantitative High-Throughput Screening; actives 6.6% (n = 94,000); HEK 293 viability, ATP luminescence (CellTiter-Glo), 48-72 h; Potency, µM (top dose mostly 115 µM), for the others: at the highest dose activity change, negative = cytotoxicity, most hits filed as inhibitors; note: nearly all actives have a fitted effect of over 60% in size
#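 Viability of HEK 293 cells, plated at 250 cells/well, was judged by cellular ATP after compound treatment for 48 or 72 hr. Luminescence was imaged 10 min after CellTiter-Glo addition at room temperature.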
# NPR1 antag: Natriuretic polypeptide receptor (hNpr1) antagonism - Primary qHTS; HEK293 hNpr1 GloSensor cGMP, ANP-stimulated luminescence; actives 1.6% (n = 76,000); Atrial natriuretic peptide receptor 1 (Homo sapiens), P16066; Potency, µM (highest dose often 46.3 µM), inactives show at the highest dose activity change, negative = inhibition, most hits filed as inhibitors; calls by dose curve; note: nearly all actives have a fitted effect of over 60% in size
# Target sequence (P16066 whole entry, looked up): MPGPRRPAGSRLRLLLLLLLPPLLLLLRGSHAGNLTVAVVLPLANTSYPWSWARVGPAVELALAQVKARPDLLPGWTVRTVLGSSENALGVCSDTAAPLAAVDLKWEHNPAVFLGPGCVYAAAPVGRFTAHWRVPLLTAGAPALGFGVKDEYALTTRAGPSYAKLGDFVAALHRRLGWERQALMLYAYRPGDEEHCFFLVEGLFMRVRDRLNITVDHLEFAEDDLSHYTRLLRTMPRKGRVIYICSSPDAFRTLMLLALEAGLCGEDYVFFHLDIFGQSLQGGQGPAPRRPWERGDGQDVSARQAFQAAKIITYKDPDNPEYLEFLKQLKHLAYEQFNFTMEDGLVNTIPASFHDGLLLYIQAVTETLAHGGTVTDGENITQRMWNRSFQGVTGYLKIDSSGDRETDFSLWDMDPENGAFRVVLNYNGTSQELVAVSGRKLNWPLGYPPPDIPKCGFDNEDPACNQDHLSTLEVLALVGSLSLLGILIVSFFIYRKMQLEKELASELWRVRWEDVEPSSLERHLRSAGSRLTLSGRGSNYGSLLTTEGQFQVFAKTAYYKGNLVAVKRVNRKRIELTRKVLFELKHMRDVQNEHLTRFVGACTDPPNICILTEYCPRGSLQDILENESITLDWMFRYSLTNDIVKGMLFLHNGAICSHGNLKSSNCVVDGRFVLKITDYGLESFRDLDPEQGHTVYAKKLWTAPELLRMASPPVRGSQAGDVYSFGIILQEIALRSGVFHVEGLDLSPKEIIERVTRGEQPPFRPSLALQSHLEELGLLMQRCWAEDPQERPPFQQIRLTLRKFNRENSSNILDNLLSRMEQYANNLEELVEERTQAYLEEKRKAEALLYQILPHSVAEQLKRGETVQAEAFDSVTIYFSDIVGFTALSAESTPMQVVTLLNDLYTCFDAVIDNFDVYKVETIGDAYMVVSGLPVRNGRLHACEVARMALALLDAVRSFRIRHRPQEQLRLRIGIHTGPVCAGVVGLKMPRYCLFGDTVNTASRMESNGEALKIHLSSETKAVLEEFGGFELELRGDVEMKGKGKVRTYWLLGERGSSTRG
#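 HEK293 cells stably expressing human Npr1 and cGMP GloSensor pGS-40F, loaded 2 h with 2% GloSensor reagent, given compound 30 min at room temperature. Luminescence read before and 20 min after 0.1 nM hNppA.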
# NIH3T3 tox: Cytotoxic Profiling in NIH 3T3 Cell Line of Diverse Libraries Using Quantitative High-Throughput Screening | NIH 3T3 viability, CellTiter-Glo ATP luminescence, 48-72 h | Potency, µM (titrated, usually from 96.7 µM), for the others: at the top dose activity change, negative = cytotoxicity, usual class: inhibitors | actives 4.3% (n = 94,000); note: nearly all actives have a fitted effect of over 55% in size
#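 ATP-dependent luminescence (CellTiter-Glo) served as the viability signal for NIH 3T3 cells treated with compound for 48 or 72 hr at 37 °C.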
# FLuc inh: Firefly luciferase inhibition profiling of diverse chemical library using quantitative high-throughput screening; Luciferin 4-monooxygenase (Photinus pyralis), P08659; purified P. pyralis luciferase, luminescence, biochemical; Potency, µM (top dose mostly 115 µM), hits mostly inhibitors; actives 2.5% (n = 76,000); AID 1347043, 2019; note: nearly all actives have a fitted effect of over 65% in size
#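 Cell-free enzyme assay, 10nM P. pyralis luciferase, luciferin and ATP each at 10uM. Inhibition profiled over a 6-point titration, read as luminescence.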
# An asterisk follows results filed as active; i = inactive; ? = inconclusive; . = no result shown; ! = a repeat was not active; [ ] = dose if it differs, or a comment. This is a sample that favours compounds with a hit; in the whole collection about 11% have one here. Unless noted, calls come from the whole dose curve; as a rule, active = well fitted curve in the direction sought with a large enough effect; inconclusive = small, poorly fitted or top-dose-only effect, or another doubt; inactive = no such curve, though single readings can be large; an effect the other way counts as inactive or inconclusive. % is set by controls: 0 for no effect and ±100 for the full control effect; potency is the fitted concentration of half-maximal effect.
SMILES,HEK cytotox,NPR1 antag,NIH3T3 tox,FLuc inh
O=C(c1ccc(Cl)cc1)N1CCN(C(=O)c2nnn3c2COC(c2ccccc2)C3)CC1 (stereo not drawn),?,-11%,-25%,i
COc1ccc(Nc2cnc3ccc(-c4ccc(OC)c(OC)c4)nn23)cc1OC,89µM*,-4%[70.6 µM],20µM*,?
COc1ccccc1OCCNC(=O)C1CCCN(C(=O)c2ccccc2)CCC(=O)NCC1 (stereo not drawn),i,5%,0%,i
COc1ccc(CN2CCc3nc(C(=O)Nc4ccccc4)oc3CC2)cc1,?,25µM*,?,20µM*
c1ccc(CN[C@@H]2C[C@@H]3CO[C@H](c4ccccc4)C[C@@H]3C2)cc1,?,.,-26%,.
CN1CCN([C@H]2[C@@H]3OC[C@@H](O3)[C@@H](NC(=O)Nc3cccc(C#N)c3)[C@@H]2O)CC1,-27%[172 µM],4%[70.6 µM],-3%[174 µM],i
COc1ccc(Nc2cnc3ccc(-c4ccc(OC)c(OC)c4)nn23)cc1,?,-1%[70.6 µM],14µM*,18µM*
O=C(O)c1cccc(-c2n[nH]c3c2CC(=O)N(CC2CCOCC2)C3)c1,i,5%[70.6 µM],?,i
COc1cccc(-c2cccc(C(=O)O)c2)c1,3%[230 µM],.,-3%[174 µM],.
COc1ccc(C(=O)NC2CCN(c3ccnc4ccnn34)C2)cc1 (stereo not drawn),50µM*,.,?,.
COc1ccc(-c2ccc3ncc(Nc4ccncc4)n3n2)cc1OC,79µM*,1%[70.6 µM],35µM*,i
CC1=C[C@@H](CNC(=O)c2ccco2)[C@H](C(C)C)C[C@H]1CC(=O)N(C)Cc1ccccc1,?,1%[70.6 µM],100µM*,i
CCOC(=O)N1CCC(=O)N(CC)C[C@H]2COc3cc(OC)ccc3[C@H]21,?,.,-35%,.
CC1CCCCN1c1ccc(C(N)=O)cc1NC(=O)c1cccc(-n2cnnc2)c1 (stereo not drawn),-24%,5%,?,i
COc1ccc(OC)c(S(=O)(=O)N[C@H]2CO[C@H]3[C@@H]2OC[C@H]3OC(=O)Nc2cccc(C(C)=O)c2)c1,-5%,2%,-3%,i
Cn1c(CO[C@H]2CN(Cc3ccc4c(c3)OCCO4)C[C@H]2F)nc2ccccc21,?,-10%[70.6 µM],89µM*,i
O=[N+]([O-])c1cccc(-c2noc([C@@H]3Cc4nc[nH]c4CN3Cc3cccs3)n2)c1,?,?,79µM*,i
COc1ccc(C(=O)N2CC(Oc3ccc(-c4nc(-c5ccccc5)no4)cc3)C2)cc1,5%,1%,5%,i
Cc1cccc(-n2nc(C)c(CCC(=O)N(C)C(C)C)c2Oc2ccccc2C)c1,?,?,28µM*,i
CCN(CC)CCNC(=O)c1ccc2c(c1)n(Cc1cccc(F)c1)c(=O)c1ccnn12,32µM*,0%,32µM*,i
Cc1ccc(Nc2ccnc(N3CCCN(C(=O)NC4CCCC4)C3)n2)cc1,16µM*,.,25µM*,.
COC(=O)c1ccc2nc(C[C@@H]3C[C@@H](C(C)C)[C@H](CNC4CCN(C)CC4)C=C3C)[nH]c2c1,22µM*,-13%,25µM*,i
COCC(=O)NC[C@H]1CCN(Cc2cccc(OC)c2)C[C@H]1N(C)C,i,2%,i,i
O=C(NC1CCN(c2ccc3nnc(-c4ccccc4)n3n2)C1)c1ccccc1Cl (stereo not drawn),35µM*,.,32µM*,.
CC(C)c1nc2c(c(-c3ccc(O)cc3)n1)CCN(Cc1ccc(C(F)(F)F)cc1)CC2,35µM*,5%,40µM*,i
SMILES,HEK cytotox,NPR1 antag,NIH3T3 tox,FLuc inh
COc1ccc(CNC(=O)CNC(=O)c2cccc(-c3ccc(SC)cc3)c2)cc1OC,32µM*,.,?,.
COc1ccc(C(=O)N(C)Cc2ccc(-c3ccccc3)cc2)cc1,?,-20%[70.6 µM],?,i
COc1ccccc1-c1ccc(C(=O)N2CCC(NC(=O)Cc3cccc(Cl)c3)CC2)cc1,16µM*!,.,16µM*,.
C(Cc1noc(C2CNC2)n1)OCC1CC1,11µM*,-30%,16µM*,i
CCOC(=O)C1(Cc2ccccc2F)CCCN(C(=O)CCc2c[nH]c3ccccc23)C1 (stereo not drawn),35µM*,?,?,i
C[S+](=O)([O-])N1CCCC(C(=O)N2CCCC2c2nc3ccncc3[nH]2)C1 (stereo not drawn),-5%,.,-19%,.
Cc1ccc(CN2CCC3(CC2)OC(=O)N(Cc2ccc(O)cc2)C3(C)c2ccccc2)o1 (stereo not drawn),?,-17%,?,i
O=C(NCCc1cnc[nH]1)c1ccc(-c2ncc3cnc(-c4cccc(F)c4)cn23)cc1,89µM*,2%[70.6 µM],50µM*,i
O=c1n(-c2ccc(C(F)(F)F)cc2)nc2n1CCN([S+](=O)([O-])c1ccccc1)C2,-11%,.,-12%,.
Cc1ccc(CNC(=O)N2CC[C@@H]3COC(=O)N(Cc4ccccc4)[C@@H]3C2)cc1,-14%,.,-31%,.
Cc1ccc(-c2cc(N3CCCN(C(=O)c4ccccc4F)CC3)n[nH]2)cc1C,28µM*,-24%,?,i
Cc1nn(-c2ccccc2)c2c1C(C(C)C)N(C1CCCN(C(=O)Cc3ccc(F)cc3)C1)C2=O (stereo not drawn),25µM*,.,?,.
COc1ccc(NC(=O)N2C[C@@H](F)C[C@H]2C(=O)N2CCCCC2)cc1F,-2%,3%,1%,i
O=C(NC1CC1)c1ccc2nc(-c3cccnc3)oc2c1,?,.,-34%[138 µM],.
O=C(Cc1cccc(Cl)c1)NC1CCCN(c2ccc3nnc(-c4ccccc4)n3n2)C1 (stereo not drawn),35µM*,.,35µM*,.
O=C(NCc1cccc(F)c1)C1CCN(c2nccc(Nc3ccccc3Cl)n2)CC1,45µM*,.,?,.
COc1ccc(Nc2ccnc(N3CCC(C(=O)N4CCN(Cc5ccccc5)CC4)CC3)n2)cc1,32µM*,.,?,.
O=C(COc1ccc(F)cc1)N1CCOc2ccc(CN3CCc4ccccc4C3)cc2C1,?,?,?,i
O=C(c1ccc2cc[nH]c2c1)N1CCCC(Cc2noc(-c3ccccc3)n2)C1 (stereo not drawn),?,1%,20µM*,i
Cc1ccc2[nH]c(=O)c(CCC(=O)N3CCCCC3)cc2c1,19%,3%,i,40µM*
COc1ccc(C(=O)N2CCC3(CC2)OC(=O)N(Cc2cccnc2)C3(C)c2ccccc2)cn1 (stereo not drawn),i,0%,40µM*,i
Fc1ccc(CNc2cc3c(cn2)NCCN(Cc2ccccc2)C3)cc1,?,-10%[70.6 µM],?,i
CSc1ccc(-c2cccc(C(=O)NCCNC(=O)c3ccc(C(F)(F)F)cc3)c2)cc1,-5%,.,-21%,.
COCc1nc(-c2ccc(OC3CN(C(=O)C(C)Oc4ccccc4)C3)cc2)no1 (stereo not drawn),40µM*,?,?,i
